{
  "source": "the supplement of paper PMC11732987",
  "about": "“Enantioselective OTUD7B fragment discovery through chemoproteomics screening and high-throughput optimisation” (Communications Chemistry, 2025)",
  "assay_in_all_cases": "log2 ratio of Biotin-Ahx-Ub-VS probe labelling (fragment/DMSO); higher = less target engagement (more negative = stronger competition), active = hit call of the paper (q ≤ 0.05, log2 ratio ≤ -1)",
  "conditions_in_all_cases": "compound concentration: 200 uM; treatment time: 3 h",
  "key": {"[1]": {"target": "T1, USP19 (UniProt O94966)", "T1 sequence (whole entry)": "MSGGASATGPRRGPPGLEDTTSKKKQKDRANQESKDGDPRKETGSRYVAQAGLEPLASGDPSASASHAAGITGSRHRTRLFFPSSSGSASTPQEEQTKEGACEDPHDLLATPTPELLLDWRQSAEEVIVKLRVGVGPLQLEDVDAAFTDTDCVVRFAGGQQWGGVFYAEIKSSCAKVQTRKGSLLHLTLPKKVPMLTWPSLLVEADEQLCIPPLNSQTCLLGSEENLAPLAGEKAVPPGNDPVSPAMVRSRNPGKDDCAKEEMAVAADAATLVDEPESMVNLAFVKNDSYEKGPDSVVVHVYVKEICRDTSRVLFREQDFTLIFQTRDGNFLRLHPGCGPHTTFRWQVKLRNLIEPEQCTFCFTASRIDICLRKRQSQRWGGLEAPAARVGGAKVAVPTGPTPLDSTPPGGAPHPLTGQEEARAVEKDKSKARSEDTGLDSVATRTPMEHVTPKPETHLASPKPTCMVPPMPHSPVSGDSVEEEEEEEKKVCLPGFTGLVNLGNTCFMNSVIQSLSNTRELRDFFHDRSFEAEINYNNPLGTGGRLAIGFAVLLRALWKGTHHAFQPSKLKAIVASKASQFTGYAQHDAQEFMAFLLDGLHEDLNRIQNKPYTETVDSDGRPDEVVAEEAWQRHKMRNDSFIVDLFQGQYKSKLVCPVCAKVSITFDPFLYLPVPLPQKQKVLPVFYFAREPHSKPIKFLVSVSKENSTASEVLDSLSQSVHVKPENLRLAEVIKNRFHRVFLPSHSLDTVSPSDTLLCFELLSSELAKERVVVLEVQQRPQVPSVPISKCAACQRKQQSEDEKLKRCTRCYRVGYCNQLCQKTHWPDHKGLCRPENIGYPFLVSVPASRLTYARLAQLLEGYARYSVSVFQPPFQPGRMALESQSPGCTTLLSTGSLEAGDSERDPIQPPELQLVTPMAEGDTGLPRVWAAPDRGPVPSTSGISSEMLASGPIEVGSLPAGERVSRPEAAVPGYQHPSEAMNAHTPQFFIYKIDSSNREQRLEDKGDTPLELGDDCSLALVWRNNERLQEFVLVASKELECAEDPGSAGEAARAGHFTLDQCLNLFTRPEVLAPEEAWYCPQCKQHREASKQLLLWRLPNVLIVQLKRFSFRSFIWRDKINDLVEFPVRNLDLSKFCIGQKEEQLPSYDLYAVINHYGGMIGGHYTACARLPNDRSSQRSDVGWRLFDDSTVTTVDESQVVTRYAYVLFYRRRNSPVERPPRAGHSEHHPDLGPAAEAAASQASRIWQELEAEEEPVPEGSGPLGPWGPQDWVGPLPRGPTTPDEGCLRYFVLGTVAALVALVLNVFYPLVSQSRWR", "method_in_brief": "(§1)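 Triplicate samples of HEK293T lysate, 495 µg each, received fragment at 200 µM or vehicle for 3 h, followed by Biotin-Ahx-Ub-VS (0.5 µM final) for 1 h. After NeutrAvidin enrichment of labelled DUBs and LysC/trypsin digestion, peptides were run by diaPASEF LC-MS/MS. The values are average log2 fragment/vehicle ratios from global-median-normalised Spectronaut label-free quantities, tested by unpaired t-test on proteins having ≥2 unique peptides.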"}, "[2]": {"target": "USP24 (UniProt Q9UPU5)", "sequence (Q9UPU5 whole entry)": "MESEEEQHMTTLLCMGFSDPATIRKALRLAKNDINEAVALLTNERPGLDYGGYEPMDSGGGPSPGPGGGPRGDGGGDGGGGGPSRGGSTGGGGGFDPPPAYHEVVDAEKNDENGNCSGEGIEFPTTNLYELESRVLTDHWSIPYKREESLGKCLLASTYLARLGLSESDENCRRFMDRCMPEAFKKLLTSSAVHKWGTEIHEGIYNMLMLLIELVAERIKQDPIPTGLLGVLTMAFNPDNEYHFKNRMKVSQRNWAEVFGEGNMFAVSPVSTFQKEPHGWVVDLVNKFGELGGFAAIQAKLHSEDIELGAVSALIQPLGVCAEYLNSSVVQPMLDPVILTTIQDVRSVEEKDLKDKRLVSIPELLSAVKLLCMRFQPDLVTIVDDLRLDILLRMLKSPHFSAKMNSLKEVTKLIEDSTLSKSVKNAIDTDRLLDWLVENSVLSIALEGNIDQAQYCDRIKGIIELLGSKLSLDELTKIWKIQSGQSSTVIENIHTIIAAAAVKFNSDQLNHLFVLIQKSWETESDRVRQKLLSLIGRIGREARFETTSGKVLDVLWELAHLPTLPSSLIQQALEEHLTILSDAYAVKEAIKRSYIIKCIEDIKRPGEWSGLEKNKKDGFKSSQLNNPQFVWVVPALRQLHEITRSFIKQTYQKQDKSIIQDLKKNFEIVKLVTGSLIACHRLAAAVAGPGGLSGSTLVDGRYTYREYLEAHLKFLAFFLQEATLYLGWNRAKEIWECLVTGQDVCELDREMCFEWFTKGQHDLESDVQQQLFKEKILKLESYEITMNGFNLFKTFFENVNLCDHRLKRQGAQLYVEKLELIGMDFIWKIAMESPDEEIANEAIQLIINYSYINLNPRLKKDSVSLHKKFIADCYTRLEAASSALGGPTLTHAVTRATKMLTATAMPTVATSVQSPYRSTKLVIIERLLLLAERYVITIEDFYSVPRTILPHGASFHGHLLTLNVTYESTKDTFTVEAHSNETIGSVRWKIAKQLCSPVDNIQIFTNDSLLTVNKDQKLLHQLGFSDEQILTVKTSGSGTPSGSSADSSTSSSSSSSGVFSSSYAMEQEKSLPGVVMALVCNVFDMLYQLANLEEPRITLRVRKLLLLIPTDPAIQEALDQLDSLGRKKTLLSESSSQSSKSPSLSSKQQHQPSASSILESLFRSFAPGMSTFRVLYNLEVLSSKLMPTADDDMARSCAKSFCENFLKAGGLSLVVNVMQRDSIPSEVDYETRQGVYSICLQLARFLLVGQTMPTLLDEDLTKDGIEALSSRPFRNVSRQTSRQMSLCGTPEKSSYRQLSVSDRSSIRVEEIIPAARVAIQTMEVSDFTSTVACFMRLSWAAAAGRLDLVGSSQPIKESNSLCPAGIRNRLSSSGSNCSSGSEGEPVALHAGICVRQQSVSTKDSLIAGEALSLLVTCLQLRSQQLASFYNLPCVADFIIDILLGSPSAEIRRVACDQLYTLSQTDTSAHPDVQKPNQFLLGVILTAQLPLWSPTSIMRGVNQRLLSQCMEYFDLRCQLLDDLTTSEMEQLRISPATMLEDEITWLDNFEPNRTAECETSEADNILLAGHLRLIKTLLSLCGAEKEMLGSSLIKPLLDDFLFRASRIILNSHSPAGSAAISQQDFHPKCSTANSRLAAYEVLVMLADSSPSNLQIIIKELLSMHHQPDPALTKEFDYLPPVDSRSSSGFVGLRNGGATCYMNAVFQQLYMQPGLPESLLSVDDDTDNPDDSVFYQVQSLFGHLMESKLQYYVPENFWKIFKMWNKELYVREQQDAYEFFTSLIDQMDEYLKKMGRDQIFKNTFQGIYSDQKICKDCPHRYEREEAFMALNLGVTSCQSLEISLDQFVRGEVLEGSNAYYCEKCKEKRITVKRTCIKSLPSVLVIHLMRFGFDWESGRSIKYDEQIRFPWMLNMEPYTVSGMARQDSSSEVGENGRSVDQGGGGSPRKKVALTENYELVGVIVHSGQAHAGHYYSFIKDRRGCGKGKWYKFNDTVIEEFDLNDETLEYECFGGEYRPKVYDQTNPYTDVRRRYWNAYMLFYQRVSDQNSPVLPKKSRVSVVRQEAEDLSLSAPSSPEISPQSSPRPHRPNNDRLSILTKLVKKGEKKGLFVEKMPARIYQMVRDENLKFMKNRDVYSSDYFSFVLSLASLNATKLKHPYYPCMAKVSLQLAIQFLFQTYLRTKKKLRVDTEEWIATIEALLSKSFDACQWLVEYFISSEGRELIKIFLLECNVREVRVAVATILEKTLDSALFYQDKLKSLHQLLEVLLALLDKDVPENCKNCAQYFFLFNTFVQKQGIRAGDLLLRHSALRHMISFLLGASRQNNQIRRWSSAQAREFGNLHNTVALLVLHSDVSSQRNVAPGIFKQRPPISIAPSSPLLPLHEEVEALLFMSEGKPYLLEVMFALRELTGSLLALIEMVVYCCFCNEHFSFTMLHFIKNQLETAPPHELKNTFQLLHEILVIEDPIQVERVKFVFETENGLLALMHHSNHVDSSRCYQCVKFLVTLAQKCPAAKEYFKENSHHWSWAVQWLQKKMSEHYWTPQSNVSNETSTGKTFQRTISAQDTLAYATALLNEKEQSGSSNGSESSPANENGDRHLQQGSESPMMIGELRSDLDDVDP", "method_in_brief": "as §1"}, "[3]": {"target": "T2, USP25 (UniProt Q9UHP3)", "T2 sequence (whole entry)": "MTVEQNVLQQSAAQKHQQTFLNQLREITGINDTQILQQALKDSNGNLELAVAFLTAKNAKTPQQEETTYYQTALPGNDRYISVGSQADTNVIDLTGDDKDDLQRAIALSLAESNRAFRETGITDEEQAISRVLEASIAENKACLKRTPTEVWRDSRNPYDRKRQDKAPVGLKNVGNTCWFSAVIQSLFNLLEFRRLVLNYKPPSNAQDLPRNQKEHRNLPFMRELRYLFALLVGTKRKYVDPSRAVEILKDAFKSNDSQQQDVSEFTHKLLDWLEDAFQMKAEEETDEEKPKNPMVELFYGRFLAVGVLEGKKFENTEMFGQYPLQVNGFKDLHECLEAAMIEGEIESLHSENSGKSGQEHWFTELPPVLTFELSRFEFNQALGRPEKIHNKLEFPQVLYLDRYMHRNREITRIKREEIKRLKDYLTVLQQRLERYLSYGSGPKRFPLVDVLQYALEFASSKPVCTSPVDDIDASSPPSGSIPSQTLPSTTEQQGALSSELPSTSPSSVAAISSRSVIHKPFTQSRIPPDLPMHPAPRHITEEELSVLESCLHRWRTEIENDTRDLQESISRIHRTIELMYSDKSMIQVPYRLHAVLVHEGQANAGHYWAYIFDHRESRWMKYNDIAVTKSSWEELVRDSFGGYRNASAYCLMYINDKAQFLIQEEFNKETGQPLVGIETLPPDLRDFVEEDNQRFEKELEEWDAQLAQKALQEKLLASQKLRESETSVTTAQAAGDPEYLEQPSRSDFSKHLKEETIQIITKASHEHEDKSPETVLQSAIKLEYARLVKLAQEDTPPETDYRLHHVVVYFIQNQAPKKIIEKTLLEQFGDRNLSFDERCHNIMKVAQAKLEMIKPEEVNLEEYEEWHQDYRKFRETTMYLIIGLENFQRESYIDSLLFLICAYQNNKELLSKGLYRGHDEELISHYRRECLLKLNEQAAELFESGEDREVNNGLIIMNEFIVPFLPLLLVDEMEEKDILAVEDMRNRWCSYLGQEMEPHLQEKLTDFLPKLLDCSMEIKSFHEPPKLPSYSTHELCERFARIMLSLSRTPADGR", "method_in_brief": "as §1"}, "[4]": {"target": "T3, USP28 (UniProt Q96RU2)", "T3 sequence (whole entry)": "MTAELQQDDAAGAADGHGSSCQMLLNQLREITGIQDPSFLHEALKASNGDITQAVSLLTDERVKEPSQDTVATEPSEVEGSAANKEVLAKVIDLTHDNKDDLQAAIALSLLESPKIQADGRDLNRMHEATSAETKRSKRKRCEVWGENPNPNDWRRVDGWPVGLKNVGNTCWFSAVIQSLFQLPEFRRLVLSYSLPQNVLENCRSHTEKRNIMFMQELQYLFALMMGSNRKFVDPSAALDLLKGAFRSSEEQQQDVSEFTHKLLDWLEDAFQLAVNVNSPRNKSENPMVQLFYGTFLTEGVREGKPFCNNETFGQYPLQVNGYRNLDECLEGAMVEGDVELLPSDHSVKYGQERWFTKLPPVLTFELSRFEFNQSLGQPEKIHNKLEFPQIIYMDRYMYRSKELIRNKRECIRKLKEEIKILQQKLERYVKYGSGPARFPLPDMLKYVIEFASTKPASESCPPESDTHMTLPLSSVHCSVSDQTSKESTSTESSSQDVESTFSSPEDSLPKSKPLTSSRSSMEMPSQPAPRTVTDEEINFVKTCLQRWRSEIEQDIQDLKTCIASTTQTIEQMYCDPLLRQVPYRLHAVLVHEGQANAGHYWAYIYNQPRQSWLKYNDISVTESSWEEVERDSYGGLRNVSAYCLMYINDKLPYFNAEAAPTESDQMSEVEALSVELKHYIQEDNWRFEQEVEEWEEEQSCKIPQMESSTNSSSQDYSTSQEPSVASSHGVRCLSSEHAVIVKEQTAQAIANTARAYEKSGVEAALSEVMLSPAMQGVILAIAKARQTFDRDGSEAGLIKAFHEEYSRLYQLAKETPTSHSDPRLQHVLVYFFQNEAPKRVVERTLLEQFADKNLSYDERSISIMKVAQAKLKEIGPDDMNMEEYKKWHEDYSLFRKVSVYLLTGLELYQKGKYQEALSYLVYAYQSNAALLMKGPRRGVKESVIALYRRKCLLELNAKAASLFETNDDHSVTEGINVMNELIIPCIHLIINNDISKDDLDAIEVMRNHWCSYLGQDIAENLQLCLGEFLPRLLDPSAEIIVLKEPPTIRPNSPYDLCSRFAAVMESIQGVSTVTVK", "method_in_brief": "as §1"}},
  "note": "Unmarked numbers belong to inactive results.",
  "data": [
    {"smiles": "Cl.O=C(CCl)NCCN1CCc2ccccc21", "values": [
      {"measurement": "log2 ratio of Biotin-Ahx-Ub-VS probe labelling", "setting": "[1]", "result": -0.976},
      {"measurement": "log2 ratio of Biotin-Ahx-Ub-VS probe labelling", "setting": "[2]", "result": "-1.05 (active)"},
      {"measurement": "log2 ratio of Biotin-Ahx-Ub-VS probe labelling", "setting": "[3]", "result": -0.576},
      {"measurement": "log2 ratio of Biotin-Ahx-Ub-VS probe labelling", "setting": "[4]", "result": "-1.11 (active)"}
    ]}
  ]
}
